According to PubChem BioAssay (Tox21):
Where “and” joins values, the source holds several entries; their conditions need not be identical. Identical values can stand only once. Inconclusive results are not listed. Entries that show only a call come without a potency. Where a structure was tested more than once in an assay, its records may differ in their call. Calls of active or inactive are those of the source. Calls come from the whole dose curve; as a rule, active = well fitted activation curve with a large enough effect in the repeat runs; inconclusive = weak or mixed curves; inactive = flat fitted curve, though single readings scatter.

test: A CellTox Green Cytotoxicity Assay to monitor cytotoxicity in HEK293 cells - 40 hour (AID 1224871); details: CellTox Green fluorescence; series mostly up to 76.8 µM; note: nearly all actives have a fitted effect of over 45% in size
Source text: National Center for Advancing Translational Sciences [NCATS]
NIH Chemical Genomics Center [NCGC]
U.S. Environmental Protection Agency [EPA]
National Institutes of Environmental Health Sciences [NIEHS]
National Toxicology Program [NTP]
Cell-based models are critical for drug discovery. Determining the natural cytotoxic effects resulting from test compounds is an essential research activity. A CellTox Green Cytotoxicity Assay to monitor cytotoxicity in real time of continues cell culture during 40 hours of the compound treatment was used to screen Tox21 10K library compounds in Hek293 cells. CellTox Green Cytotoxicity Assay is a nonlytic, homogeneous, biofluorescent method to measure cytotoxicity in cell culture after experimental manipulation. The assay system uses a proprietary asymmetric cyanine dye that is excluded from viable cells but preferentially stains the dead cell's DNA. […] Viable cells produce no appreciable increases in fluorescence. Therefore, the fluorescence signal produced by the binding interaction with dead cell DNA is proportional to cytotoxicity.
The mixture of Hek293 cell suspension and reagents were dispensed at 600cells/6 ul/well in 1536-well tissue culture treated black solid bottom plates using a Multidrop dispenser. After the assay plates were incubated at a 37 C/5% CO2 incubator for 5 hours, 23 nL of compounds dissolved in DMSO, positive and negative controls was transferred to the assay plate by a pintool work station. The plates were incubated at 37 C for 40 hours. The fluorescence intensity were measured at 0h, 8h, 16h, 24h, 32h and 40h time points using ViewLux plate reader during compound treatment.
Potency is the fitted concentration of half-maximal effect.

Row | Structure (SMILES) | Potency
1 | O=C(c1ccc(O)cc1)c1ccc(O)cc1O | inactive
2 | Oc1ccc(OCc2ccccc2)cc1 | inactive
3 | OC[C@@H](O)[C@@H](O)[C@H](O)[C@@H](O)CO | inactive
4 | O=[N+]([O-])C(CO)(CO)CO | inactive
5 | CCCCNC(N)=O | inactive
6 | NCCc1ccc(O)c(O)c1 | inactive
7 | O=C(Cl)c1c(Cl)c(Cl)c(C(=O)Cl)c(Cl)c1Cl | inactive
8 | O=S(=O)(O)c1cc(S(=O)(=O)O)c2c(N=Nc3ccccc3)c(O)ccc2c1 | inactive
9 | C[C@@H]1O[C@@H](OC[C@H]2O[C@@H](Oc3c(-c4ccc(O)c(O)c4)oc4cc(O)cc(O)c4c3=O)[C@H](O)[C@@H](O)[C@@H]2O)[C@H](O)[C@H](O)[C@H]1O | inactive
10 | CCCCC(CC)COC(=O)CCCCCCCC(=O)OCC(CC)CCCC (stereo not given) | 49 µM (active) and inactive
11 | Nc1nc2ncc(CNc3ccc(C(=O)N[C@@H](CCC(=O)O)C(=O)O)cc3)nc2c(=O)[nH]1 | inactive
12 | CCCCCCCCCC(=O)O | inactive
13 | COC(=O)c1ccccc1O | inactive
14 | CC(C)(C)C1CCC(O)CC1 (stereo not given) | inactive
15 | Cc1cc(O)cc(C)c1Cl | inactive
16 | OCCOCCOCCOCCO | inactive
17 | CC1Cc2ccccc2N1NC(=O)c1ccc(Cl)c(S(N)(=O)=O)c1 (stereo not given) | inactive
18 | Cc1ccc(N)c(S(=O)(=O)O)c1 | inactive
19 | C=CC(=O)OCCCCCCCC(C)C | inactive
20 | S=c1nc[nH]c2nc[nH]c12 | inactive

Row | Structure (SMILES) | Potency
21 | CCOC(=O)C1OC1c1ccccc1 (stereo not given) | inactive
22 | NC(=O)/N=N/C(N)=O | inactive
23 | Cc1cc(Cc2ccc(N)c(C)c2)ccc1N | inactive
24 | CC(C)(N=C=O)c1cccc(C(C)(C)N=C=O)c1 | inactive
25 | COCC(=O)O | inactive
26 | CCCCCC/C=C/CCCCCCCC(=O)O | inactive
27 | CCCCCCCCCCCCOCC1CO1 (stereo not given) | inactive
28 | CC#C[C@]1(O)CC[C@H]2[C@@H]3CCC4=CC(=O)CCC4=C3[C@@H](c3ccc(N(C)C)cc3)C[C@@]21C | inactive
29 | CC(C)(C)C(=O)C1C(=O)c2ccccc2C1=O | inactive
30 | Nc1c(S(=O)(=O)O)cc(Br)c2c1C(=O)c1ccccc1C2=O | inactive
31 | O=c1c(-c2ccc(O)cc2)coc2cc(O)ccc12 | inactive
32 | O=C(O)c1ccc([N+](=O)[O-])cc1 | inactive
33 | CCc1ccccc1O | 54.7 µM (active) and inactive
34 | CCCCC/C=C\C/C=C\CCCCCCCC(=O)OC | inactive and 54.9 µM (active)
35 | CC[Si](OC(C)=O)(OC(C)=O)OC(C)=O | inactive
36 | O=C(c1cc(O)c(O)c(O)c1)c1ccc(O)c(O)c1O | inactive
37 | c1ccc2ccccc2c1 | inactive
38 | C/C=C(C)/C=C/C=C(C)C | inactive
39 | CCc1ccc(O)cc1 | inactive
40 | CCCCCCC(C)(C)S | inactive
